KKLEB cytotox = reduces viability of KKLEB cystic fibrosis airway cells. KKLEB CF airway cells viability, ATPlite luminescence, overnight; hits give low values; cells stimulated with P. aeruginosa culture filtrate. activity change (cytotoxicity), % at 5 µM. hit rate 0.36% among 360,000. AID 602141;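 active = corrected activity change at or below -50% at 5 µM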
LGR2 antag = blocks bursicon-induced cAMP signaling via Drosophila LGR2. HEK293 LGR2, CRE-luciferase, bursicon-stimulated, 4 h. inhibition, % at 9.99 µM. hit rate 0.35% among 380,000;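 active = drop in luminescence signal, shown as inhibition above about 50% in the replicate tests, limit read from the data, passing the limit was not always enough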;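 also: agonist challenge used bursicon conditioned medium at about half maximal strength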
HSP90 inh = blocks HSP90-mediated luciferase refolding in reticulocyte lysate; Rabbit reticulocyte lysate, luciferase refolding luminescence, 3 h; inhibition, % at 5.6 µM; hit rate 0.91% among 290,000; AID 1789;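 active = inhibition above the screen-wide mean plus 3 SD, computed separately per campaign, cut at about 16% in these data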;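 also: 0% = DMSO wells and 100% = 60 µM geldanamycin wells; inhibitors lower the luminescence because luciferase stays unfolded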
CF NFkB inh = inhibitors of cystic fibrosis induced NF-kB | KKLEB NF-kB-GFP reporter, PAF-induced, GFP fluorescence overnight | inhibition, % at 5 µM | hit rate 0.86% among 360,000 | AID 588850;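 active = at least 50% inhibition at 5 µM, scaled per plate between neutral and stimulator controls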;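 also: PAF is a Pseudomonas aeruginosa culture filtrate used as stimulus; plate controls were PAF-stimulated DMSO wells for no effect and unstimulated DMSO wells for full effect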
Mdm2-MdmX inh = human Mdm2/MdmX binding inhibition; SaOS-2 split-luciferase Mdm2/MdmX complementation, luminescence; inhibition, % at 8 µM; hit rate 3% among 330,000;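 active = inhibition of at least 50% at 8 µM in the primary screen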
Target sequence (O15151 whole entry, looked up): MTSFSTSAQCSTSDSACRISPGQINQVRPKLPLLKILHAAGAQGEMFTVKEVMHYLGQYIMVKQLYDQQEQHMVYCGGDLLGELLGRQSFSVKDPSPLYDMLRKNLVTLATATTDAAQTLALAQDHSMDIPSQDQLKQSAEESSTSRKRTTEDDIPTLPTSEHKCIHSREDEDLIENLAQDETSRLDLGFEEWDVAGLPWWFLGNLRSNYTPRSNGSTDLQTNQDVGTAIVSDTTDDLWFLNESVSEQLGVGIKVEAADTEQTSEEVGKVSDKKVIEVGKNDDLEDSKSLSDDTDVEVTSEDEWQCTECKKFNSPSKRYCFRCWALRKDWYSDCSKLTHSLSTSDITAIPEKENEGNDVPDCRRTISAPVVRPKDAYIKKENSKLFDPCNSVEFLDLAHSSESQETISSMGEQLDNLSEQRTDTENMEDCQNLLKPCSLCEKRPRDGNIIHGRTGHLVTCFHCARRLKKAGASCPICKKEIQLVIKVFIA
Target sequence (Q00987 whole entry, looked up): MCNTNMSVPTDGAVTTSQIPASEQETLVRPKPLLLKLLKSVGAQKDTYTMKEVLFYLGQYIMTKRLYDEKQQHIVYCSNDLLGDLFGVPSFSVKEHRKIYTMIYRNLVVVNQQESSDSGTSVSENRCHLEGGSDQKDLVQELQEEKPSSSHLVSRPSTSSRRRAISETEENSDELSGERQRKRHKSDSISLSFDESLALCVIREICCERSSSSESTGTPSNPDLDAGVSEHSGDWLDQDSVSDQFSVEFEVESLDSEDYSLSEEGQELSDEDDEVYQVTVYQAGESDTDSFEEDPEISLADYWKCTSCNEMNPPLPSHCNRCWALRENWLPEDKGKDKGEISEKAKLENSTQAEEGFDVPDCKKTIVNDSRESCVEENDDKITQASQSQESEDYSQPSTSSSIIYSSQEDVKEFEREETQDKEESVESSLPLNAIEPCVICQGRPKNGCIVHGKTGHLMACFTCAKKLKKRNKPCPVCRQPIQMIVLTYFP
Peg3 promoter = inhibitors of Peg3 promoter. HeLa PEG-Prom luciferase reporter, luminescence, overnight. inhibition, % at 20 µM. hit rate 1.7% among 360,000. AID 588405;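 active = inhibition of at least 50% at 20 µM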
Mdm2 MdmX conf = human Mdm2/MdmX binding inhibition, confirmed; shares compounds with Mdm2-MdmX inh; inhibition, % at 8 µM; hit rate 55% among 10,000; luminescent assay; in the data active = inhibition above about 40%
Full FLuc ctr = counter-screen for Mdm2/MdmX inhibitors: full-length luciferase; shares compounds with Mdm2-MdmX inh; hit rate 77% among 6,200; SaOS-2 full-length luciferase counterscreen, luminescence; inhibition, % at 8 µM;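 active = mean inhibition at 8 µM reaching about 37%, which flags the compound as non-specific, limit read from the data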;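 also: p53-null SaOS-2 cells with luciferase driven by a doxycycline-inducible promoter; compound on cells about two nights before reading with doxycycline added after day one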
Active calls of the source: *; ? = inconclusive; . = no result given; ! = not active in a repeat. A selection: hits, their analogues and other compounds. The true share with any hit is near 3.6%.

SMILES	KKLEB cytotox	LGR2 antag	HSP90 inh	CF NFkB inh	Mdm2-MdmX inh	Peg3 promoter	Mdm2 MdmX conf	Full FLuc ctr
COc1ccc(CN(C)C[C@@H]2OCCCC[C@@H](C)Oc3ccc(NS(=O)(=O)c4c(C)noc4C)cc3C(=O)N([C@H](C)CO)C[C@H]2C)cc1	.	-9	.	.	.	.	.	.
O=C(CCS(=O)(=O)c1ccccc1)Nc1nc2ccc(F)cc2s1	-26	-1	.	46	67*	61*	65*	72*
Clc1ccc(Cn2ncc3c(N4CCCCC4)ncnc32)c(Cl)c1	.	10	-1	.	29	.	.	.
COc1ccc(CNCc2cn(-c3cccc(F)c3)nc2-c2ccc(C)o2)cc1	-26	-20	2	-9	52*	-17	13	.
O=C(C[C@@H]1C=C[C@H](NC(=O)C2CCC2)[C@@H](CO)O1)Nc1nccs1	.	-15	.	.	.	.	.	.
CC(C)n1cnc2c(Nc3cccc(F)c3)nc(NCCO)nc21	-28	-4	.	11	62*	-44	58*	82*
COC(=O)c1c(C)oc2ccc(N(C(=O)Oc3ccccc3)S(=O)(=O)c3ccc(Cl)c([N+](=O)[O-])c3)cc12	18	.	-6	19	96*	18	-12	.
Nc1nnc(CC(=O)N/N=C/c2ccc(-c3ccc(Cl)cc3Cl)o2)s1	8	3	5	-4	68*	-4	34	83*
Cc1ccc(CN2CC(=O)N3[C@@H](CO)[C@H](c4ccc(-c5ccccc5F)cc4)[C@@H]3C2)cc1	.	-7	.	.	.	.	.	.
CCc1ccc(/C=C2/SC(=S)N(CCC(=O)NCCCN3CCOCC3)C2=O)cc1	0	-10	0	-12	12	-103	.	.
C[C@H]1CN([C@@H](C)CO)C(=O)Cc2cc(NS(=O)(=O)c3cn(C)cn3)ccc2O[C@@H]1CN(C)C(=O)NC1CCCCC1	.	-1	.	.	.	.	.	.
CC(C)NC(=O)N(C)C[C@@H]1Oc2ncc(C#Cc3ccncc3)cc2C(=O)N([C@@H](C)CO)C[C@H]1C	.	-14	.	.	.	.	.	.
Cn1nc(C(F)(F)F)c(/C=N/OC(=O)c2ccccc2Cl)c1SCc1ccccc1Cl	-19	.	-1	25	55*	46	15	.
O=C(C[C@H]1CC[C@@H](NS(=O)(=O)c2ccc(F)cc2)[C@@H](CO)O1)NCc1ccc(Cl)c(Cl)c1	.	16	.	.	.	.	.	.
Oc1ccc(CNc2ccccc2)c2cccnc12	1	.	-5	10	86*	29	44*	51*
Cn1c(SCC(=O)NCc2ccccc2)nc2c([nH]c3ccccc32)c1=O	.	.	3	.	29	.	.	.
C[C@@H]1CN([C@H](C)CO)C(=O)c2cc(NC(=O)C3CCCCC3)ccc2O[C@H]1CN(C)C(=O)NC1CCCCC1	.	-17	.	.	.	.	.	.
O=C(N/N=C/c1cccc(C(F)(F)F)c1)C1CCN(c2ncc(C(F)(F)F)cc2Cl)CC1	-6	.	1	6	64*	13	-2	.
CC(=O)NC(c1ccc(C)cc1)c1cc([N+](=O)[O-])c2cccnc2c1O (stereo not drawn)	7	.	-4	11	68*	54*	68*	25
COc1ccc2cc(CN(CC3CCCO3)C(=O)Nc3ccccc3OC)c(=O)[nH]c2c1 (stereo not drawn)	-1	14	1	2	59*	36	53*	63*
CO[C@@H]1CN(C)C(=O)c2ccc(NC(=O)Nc3cccc(F)c3)cc2OC[C@H](C)N(C(=O)Nc2c(C)noc2C)C[C@H]1C	.	-11	.	.	.	.	.	.
O=[N+]([O-])c1ccc(O)c(-c2nc(-c3ccccc3)c(-c3cccs3)[nH]2)c1	-60*	.	3	62*	85*	34	89*	49*
Cc1cc(NC(=O)CSc2nc3sc4c(c3c(=O)n2C)CCCC4)no1	-17	-12	-1	8	11	25	.	.
COc1ccc(-c2oc3cccnc3c2C#CC2(O)CCCCC2)cc1	-20	19	2	20	52*	34	39	.
O=C(O)c1ccccc1C(=O)Nc1ccccc1	14	.	-2	-6	1	6	.	.
SMILES	KKLEB cytotox	LGR2 antag	HSP90 inh	CF NFkB inh	Mdm2-MdmX inh	Peg3 promoter	Mdm2 MdmX conf	Full FLuc ctr
CC(C)NC(=O)Nc1ccc2c(c1)C(=O)N([C@H](C)CO)C[C@H](C)[C@H](CN(C)S(=O)(=O)c1ccc(Cl)cc1)OCCCC[C@H](C)O2	.	10	.	.	.	.	.	.
COc1cc(OC)c2c(-c3cccc(-c4ccc(CO)cc4)c3)cc(=O)oc2c1	-15	.	.	57*	74*	16	63*	62*
Cc1ccc(C(=O)Nc2ccc(N3CCCCC3)cc2)cc1	3	.	.	-4	-81	-319	.	.
O=C(Nc1cccc(-c2nc3ccccc3o2)c1)c1ccc(N2C(=O)C3C4C=CC(C4)C3C2=O)cc1 (stereo not drawn)	16	.	-7	-25	59*	39	21	.
C[C@@H]1CN([C@@H](C)CO)S(=O)(=O)c2ccc(C#CC(C)(C)O)cc2O[C@@H]1CN(C)C	.	-20	.	.	.	.	.	.
Cc1cc(C(=O)CN2C(=O)c3ccccc3C2=O)c(C)n1Cc1cccs1	-3	20	2	10	68*	12	67*	102*
C[C@H](CO)N1C[C@H](C)[C@@H](CN(C)C)Oc2cc(-c3ccccc3)ccc2S1(=O)=O	.	5	.	.	.	.	.	.
C[C@@H]1CN([C@H](C)CO)C(=O)c2cc(NS(=O)(=O)c3ccc(F)cc3)ccc2O[C@H]1CN(C)Cc1ccccc1	.	2	.	.	.	.	.	.
CNC[C@H]1Oc2c(NS(=O)(=O)c3cccs3)cccc2C(=O)N([C@@H](C)CO)C[C@H]1C	.	16	.	.	.	.	.	.
Cc1ccccc1C(=O)Nc1ccc2c(c1)CCCN2C(=O)c1cccs1	2	8	2	-6	84*	-3	68*	40*
Cc1ccc(-c2cc(C(F)F)n3ncc(C(=O)N4CCc5ccccc54)c3n2)cc1	-13	-19	3	24	61*	19	64*	57*
O=C(Nc1nc2ccccc2s1)c1ccc2c(c1)S(=O)(=O)c1ccccc1C2=O	.	-4	0	.	.	.	.	.
O=S(=O)(N[C@H]1CC[C@H](CCn2cc(-c3cccc(F)c3)nn2)O[C@@H]1CO)c1ccc(Cl)cc1	.	12	.	.	.	.	.	.
OC(CNCC1CCCO1)COc1ccc(OCC(O)CNCC2CCCO2)cc1 (stereo not drawn)	3	.	0	3	0	-1	.	.
C(=N\Nc1nncc2ccccc12)/c1ccccn1	-29	?	29*	66*	79*	19	79*	30
Cc1cccc2sc(NC(=O)c3cc(S(=O)(=O)N(C)C)ccc3N3CCCC3)nc12	-1	19	-5	13	65*	23	70*	45*

Source: PubChem (several laboratories)
